This is a sample that favours compounds with a hit; in the whole collection about 3% have one here.
Tau fluor counter: Counterscreen qHTS for Inhibitors of Tau Fibril Formation, Fluorescence Polarization | AID 1463, 2008 | tau K18 P301L Alexa594 fluorescence, heparin fibrillization | Potency, µM (doses to about 57.7 µM) | 280,000 compounds, 0.93% hits; also: nearly all actives have a fitted effect of over 55% in size
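Human K18 P301L tau (15 uM unlabeled plus 0.24 uM Alexa 594-labeled, final) in 100 mM sodium acetate pH 7 was mixed with compound and 20 uM heparin and incubated 6 hr at 37 C.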
TRb-SRC2 inh: qHTS for Inhibitors of the Interaction of Thyroid Hormone Receptor and Steroid Receptor Coregulator 2; TRbeta-SRC2 peptide binding, fluorescence polarization; receptor liganded with 1 µM T3; Potency, µM (titrated, usually from 106 µM), actives largely listed as inhibitors; 280,000 compounds, 0.065% hits; AID 1469, 2008; also: nearly all actives have a fitted effect of over 50% in size
Target sequence (P10828 whole entry, looked up): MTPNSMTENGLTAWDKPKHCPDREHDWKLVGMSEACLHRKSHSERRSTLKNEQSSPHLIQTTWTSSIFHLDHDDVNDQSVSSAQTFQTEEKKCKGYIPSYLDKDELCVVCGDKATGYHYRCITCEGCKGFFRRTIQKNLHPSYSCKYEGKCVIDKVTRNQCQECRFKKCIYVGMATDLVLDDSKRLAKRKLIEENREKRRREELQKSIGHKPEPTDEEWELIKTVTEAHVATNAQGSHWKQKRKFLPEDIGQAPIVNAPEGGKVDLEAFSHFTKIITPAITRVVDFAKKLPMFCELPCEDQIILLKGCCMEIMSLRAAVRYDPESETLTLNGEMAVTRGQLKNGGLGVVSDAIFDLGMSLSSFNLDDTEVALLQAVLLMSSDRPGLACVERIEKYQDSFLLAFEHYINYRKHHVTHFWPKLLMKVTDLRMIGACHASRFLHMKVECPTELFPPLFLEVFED
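Each compound concentration gave % activity, normalized to unbound and bound Texas Red SRC2 controls, from polarization read after 5 hr ambient incubation with T3-loaded human TRb LBD.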
Tau FP inhib: qHTS for Inhibitors of Tau Fibril Formation, Fluorescence Polarization; K18 P301L tau heparin fibrillization, Alexa594 FP, 6 h; AID 1468, 2008; Potency, µM (series often up to 57.7 µM), hits mostly inhibitors; 280,000 compounds, 0.39% hits; also: nearly all actives have a fitted effect of over 55% in size
Target sequence (P10636 561-689 P618L limits assumed): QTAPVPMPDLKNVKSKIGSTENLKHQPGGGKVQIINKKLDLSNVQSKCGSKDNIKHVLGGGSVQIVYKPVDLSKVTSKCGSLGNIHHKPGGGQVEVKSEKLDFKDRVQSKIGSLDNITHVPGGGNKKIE
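Recombinant K18 P301L […], labeled with Alexa 594 at 0.24 uM over 15 uM unlabeled; heparin inducer 20 uM final; 37 C, 6 hr; FP endpoint.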
TexasRed fluor: Total Fluorescence Counterscreen for Inhibitors of the Interaction of Thyroid Hormone Receptor and Steroid Receptor Coregulator 2 | Potency, µM (titrated, usually from 106 µM) | TRb/SRC2 Texas Red total fluorescence interference | 280,000 compounds, 0.29% hits; active = well fitted curve in either direction with a large enough effect; inconclusive = small, poorly fitted or top-dose-only effect
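Human TRb ligand-binding domain at 0.6 uM with 20 nM Texas Red SRC2 peptide in Tris buffer containing 1 uM T3 and 5% DMSO, incubated with compound 5 h at ambient temperature. Total fluorescence (555/632 nm) calculated as parallel + 2 × perpendicular.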
Tau fibril ThT: qHTS for Inhibitors of Tau Fibril Formation, Thioflavin T Binding. Microtubule-associated protein tau (Homo sapiens), P10636. recombinant tau K18 P301L (four-repeat tau fragment), heparin-induced fibrillization, ThT fluorescence. Potency, µM (doses to about 57.4 µM), most hits filed as inhibitors. 270,000 compounds, 2.1% hits; also: nearly all actives have a fitted effect of over 55% in size
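In this qHTS, human K18 P301L tau is incubated with compound and heparin for 6 hr at 37 C, and Thioflavin T fluorescence then reports fibril load.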
Of the large screens only hits and unclear results are named; the others gave an inactive call; [ ] = dose if it differs, or a comment. Unless noted, calls follow the shape of the dose curve; as a rule, active = well fitted curve in the direction sought with a large enough effect; inconclusive = small, poorly fitted or top-dose-only effect, or another doubt; inactive = no such curve, though single readings can be large; an effect the other way counts as inactive or inconclusive.

COc1cc(Cl)c(C)cc1NC(=O)c1cnc(N2CCCCC2)c2ccccc12	TexasRed fluor inconclusive
CC(C)(C)N1C(=O)[C@H]2[C@H]3[C@H](O)[C@H](O)C/C(=N/OCc4ccccc4)[C@@H]3CC[C@@H]2C1=O	none
CCOC(=O)c1c(C)[nH]c(C2=NNC(=Nc3ccccc3OC)SC2)c1C	Tau fluor counter inconclusive, Tau fibril ThT 7.9µM
COc1ccc(-c2cc(C(F)(F)F)n3nc(C(=O)Nc4cccc(Cl)c4Cl)cc3n2)cc1OC	TexasRed fluor 0.035µM[quencher]
CC1N(C)c2cc(NC(=O)c3ccco3)ccc2C1(C)C (configuration not stated)	Tau fluor counter 28.2µM[fluorescent], TRb-SRC2 inh inconclusive, Tau FP inhib inconclusive, TexasRed fluor 44.7µM[fluorescent], Tau fibril ThT inconclusive
Cc1cccc(OCC(=O)NNc2c3ccccc3nc3ccccc23)c1	Tau fluor counter 14µM[quencher], Tau fibril ThT inconclusive
Cc1cc(C=C2C(=O)c3ccccc3C2=O)c(C)n1C	Tau fibril ThT 11.2µM
CCOC(=O)C1=C(CSc2nc3c(cc2C#N)CCC3)OC(N)=C(C#N)C1c1ccccc1 (configuration not stated)	Tau fluor counter inconclusive, Tau fibril ThT inconclusive
COc1ccc(C(=O)Nc2ccccc2-c2nc3ccccc3s2)cc1OC	none
O=C(Nc1cccc(F)c1)c1ccc(-c2ccccc2C(F)(F)F)o1	Tau fluor counter inconclusive, Tau FP inhib inconclusive
COc1ccc(N=Nc2nc3ccc(Br)cc3n2C)cc1	Tau fibril ThT 1.6µM
COc1ccccc1C1CCN(c2ccc([N+](=O)[O-])c(OC)c2)CC1	Tau fluor counter inconclusive, Tau fibril ThT 8.9µM
FC(F)(F)c1cccc(NC(=S)NCC2COc3ccccc3O2)c1 (configuration not stated)	Tau fluor counter inconclusive, Tau FP inhib 25.1µM
CN=C(c1ccco1)n1c(=S)nc(-c2ccco2)n(C)c1=S	Tau FP inhib inconclusive, Tau fibril ThT 28.2µM
Cc1nc(C)c(-c2csc(Nc3cccc(O)c3)n2)s1	Tau fluor counter 17.8µM[quencher], Tau FP inhib inconclusive, Tau fibril ThT 4.47µM
CCOC(=O)c1c(C)[nH]c(C(=O)OCCOc2ccccc2C)c1C	Tau fibril ThT inconclusive
CCCCOC(=O)C1=C(C)NC2(O)c3ccccc3C(=O)C12O (configuration not stated)	Tau FP inhib inconclusive, Tau fibril ThT 10µM
Cc1cc(C)cc(NC(c2cccc(Cl)c2)c2nnc(-c3ccccc3)o2)c1 (configuration not stated)	Tau FP inhib inconclusive
Cc1nc(N2CCOCC2)c2nc(-c3ccccc3)n(CCN3CCCC3)c2n1	none
CCOc1ccccc1-c1c2cc(O)c(=O)cc-2oc2cc(O)c(O)cc12	Tau FP inhib 14µM, Tau fibril ThT inconclusive
COC(=O)C1=C(C)N(Cc2ccccc2)C2=C3C(=O)OCCC3[C@@](O)(C(=O)OC)C(=O)N2C1c1ccccc1 (some centres not stated)	none
CC1CCc2c(sc(Nc3nc4c(F)cccc4s3)c2C(N)=O)C1 (configuration not stated)	Tau fluor counter 16µM[quencher], Tau fibril ThT inconclusive
Cc1cc(/C=C2\SC(=S)NC2=O)c(C)n1C	Tau fibril ThT inconclusive
Cc1nc(NC(=O)c2ccccc2)sc1-c1csc(Nc2ccc(F)cc2)n1	Tau fluor counter 14.1µM[quencher], Tau FP inhib inconclusive, Tau fibril ThT 11.2µM
C=CC(C)(C)c1[nH]c2ccccc2c1C1=C(O)C(=O)C(c2c[nH]c3c(CC=C(C)C)cccc23)=C(O)C1=O	Tau fluor counter 16µM[quencher], Tau FP inhib inconclusive, Tau fibril ThT 14µM
CC1=CC(c2ccc(Cl)cc2)n2nc(NS(=O)(=O)c3ccc(C)cc3)nc2N1 (configuration not stated)	Tau fibril ThT inconclusive
Cc1ccc(S(=O)(=O)Nc2ccc(NC(=O)Nc3ccc(F)cc3F)cc2)cc1	Tau fluor counter 11.2µM[quencher], Tau FP inhib inconclusive
CCn1c(C)cc(C=C2C(=O)c3ccccc3C2=O)c1C	Tau fibril ThT 14.1µM
Cc1cccc(CNC(=O)C(=O)Nc2ccccc2C)c1	none
CCOc1ccc(Nc2c3ccccc3nc3ccccc23)cc1	Tau fluor counter inconclusive, Tau fibril ThT 20µM
CC(CC(=O)NCc1ccc(Cl)cc1)CC1=NS(=O)(=O)c2ccccc2N1 (configuration not stated)	none
COc1ccc(/C=C2\SC(=S)N(NC(=O)c3ccncc3)C2=O)cc1OC	Tau fibril ThT inconclusive
Oc1ccc(/C(Cc2ccc3ccccc3n2)=N\Nc2ccccc2)c(O)c1	Tau fluor counter 11µM[quencher], Tau fibril ThT 11µM
Cc1ccc(NC(=O)CSc2nc3ccc(NC(=O)c4cccs4)cc3s2)c(C)c1	Tau fluor counter inconclusive, Tau FP inhib 18µM, TexasRed fluor inconclusive
COc1ccc(S(=O)(=O)NCCSc2nnnn2-c2ccccc2)cc1OC	Tau fluor counter inconclusive, TexasRed fluor 8.9µM[quencher]
CC(C)(O)[C@@H]1CCC[N+]2(C)CCCC[C@H]12 (some centres not stated)	none
Cc1ccc(S(=O)(=O)Oc2ccc(N=Nc3ccc(-c4ccc(N=Nc5c(O)ccc6cc(S(=O)(=O)O)cc(S(=O)(=O)O)c56)c(C)c4)cc3C)cc2)cc1	TRb-SRC2 inh inconclusive (no result: Tau fluor counter, Tau FP inhib, Tau fibril ThT)
Cc1cc(/C=C2/SC(=O)NC2=O)c(C)n1-c1ccc(N2CCOCC2)cc1	none
CCc1ccc(CNC(=O)CCCN2C(=O)c3cccnc3Oc3ccc(Cl)cc32)cc1	none
COc1cccc(NC(=O)Nc2cc(NC(=O)Nc3cccc(OC)c3)c(C)nc2C)c1	Tau fluor counter 11µM[quencher], Tau FP inhib 22µM
COc1ccccc1CNc1ccc(C(=O)O)cc1	none
Cc1cccc(NC(=O)C(Cc2ccccc2)N2Cc3ccccc3C2=O)c1C (configuration not stated)	Tau FP inhib inconclusive
Cc1[nH]nc(Nc2ccc(C(C)C)cc2)c1[N+](=O)[O-]	Tau fluor counter inconclusive, Tau fibril ThT 13µM
CCC(=O)N1CCc2cc(Br)cc(S(=O)(=O)N3CCCC(C(=O)NCc4cccc(OC)c4)C3)c21 (configuration not stated)	TexasRed fluor 0.0079µM[quencher], Tau fibril ThT inconclusive
CCn1c(CSc2nnc3ccccn23)nc2cc(C(=O)O)ccc21	TRb-SRC2 inh 7.94µM, TexasRed fluor 39.8µM[fluorescent]
CN1CCN(c2ccc(NC(=O)c3sc4ccccc4c3Cl)cc2)CC1	Tau fluor counter inconclusive, Tau fibril ThT 5µM
Cc1ccc(NC2=C(N3CCOCC3)C(=O)c3ccccc3C2=O)cc1	Tau fluor counter inconclusive, Tau FP inhib inconclusive, Tau fibril ThT inconclusive
O=C1C=C(Nc2ccc(O)cc2)C(=O)c2ccccc21	Tau fluor counter 15.8µM[quencher], Tau FP inhib inconclusive, Tau fibril ThT 12.6µM
CCn1cc(C(=O)N2CCN(c3ccc(F)cc3)CC2)c(=O)c2cc(S(=O)(=O)N3CCOCC3)ccc21	none

High-throughput results (PubChem)
